Measurements from PubChem BioAssay.
“And” between values parts separate entries of the source, which are not always exact repeats. Equal values may be shown once. The source made the active and inactive calls.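 How the source made its calls, unless noted: active means inhibition at or above 50% relative to wild type and mutant plate controls; inactive means inhibition below 50%.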

Legend:
[1] = inhibitors of TNFa-induced NFkB p65 translocation, primary screen, imaging, HUVEC, MLSMR starter and 10KST1 sets (AID 438;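 active means inhibition above 20% together with a positive visual image hit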;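 further: compound added about 3h40 before a 20 min TNFalpha stimulation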;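 on inhibition: signal is the nuclear over cytoplasmic p65 intensity ratio per well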); conditions: HUVEC TNFa-induced p65 nuclear translocation; cell count: measured here: nuclei count (cytotoxicity indicator), at 2.08 µM; inhibition: at 2 µM, stronger effect = higher value, 0% TNFa-plus-vehicle, 100% no-TNFa wells
[2] = reduction of polyQ htt aggregates in cells – imaging, exon1htt(103Q)mCFP cells, high-content imaging, primary screen (AID 483;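 active means visual image review flags a hit and inhibition of aggregation exceeds 20%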;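 further: compound exposure lasted 3 days before fixation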;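 on nuclei count: percent of the per-plate median nuclei count of sample wells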); conditions: exon1htt(103Q)mCFP cell line, aggregate imaging, at 2 µM; inhibition of aggregation: stronger effect = higher value; nuclei count: measured here: cell count, toxicity
[3] = endothelial E-selectin expression blockers – imaging, HUVEC, immunofluorescence, MLSMR starter and 10KST1 sets, primary screen (AID 487;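 active means visually confirmed hit in the image check and inhibition above 20%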;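 on inhibition: signal is fraction of cell area covered by stained E-selectin grains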;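 on nuclei count: 100% = median nuclei count of all wells on the same plate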); conditions: HUVEC TNFalpha-induced E-selectin immunofluorescence imaging, at 2 µM; inhibition: stronger effect = higher value; nuclei count: measured here: cell number, toxicity
[4] = Primary imaging screen for DUSP6 inhibitors that restore phospho-Erk in transfected HeLa cells, chemical complementation (AID 609;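 active means compounds giving at least 50% inhibition in the cell-based MKP-3 phosphatase rescue imaging test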;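 on inhibition: phospho-Erk level distribution per well compared with pooled transfected vehicle control wells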); conditions: HeLa MKP-3 transfected, phospho-Erk imaging KS statistic, at 10 µM, cells stimulated with TPA for 15 min
[5] = biological target: Dual specificity protein phosphatase 6 (Homo sapiens) (UniProt Q16828); assay: as above; conditions: HeLa MKP-3 transfected, phospho-Erk imaging KS statistic; at 10 µM; stronger effect = higher value; cells stimulated with TPA for 15 min
[6] = biological target: Voltage-gated potassium channel subunit beta-2 (Rattus norvegicus) (UniProt P62483); assay: inhibitors of rat Kvbeta2 reductase activity – biochemical, NADPH fluorescence, primary screen (AID 622;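 active means fluorescence slope higher than the sample average by over 3 SD, cut at about -0.22 in these data, passing the limit was not always enough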;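 further: slope of raw intensity against log time taken from 70 to 1610 s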); conditions: recombinant KvBeta, 4-cyanobenzaldehyde reduction, at 10 µM, stronger effect = higher value
[7] = biological target: Voltage-gated potassium channel subunit beta-2 (Rattus norvegicus) (UniProt P62483); assay: enhancers of rat Kvbeta2 NADPH turnover – biochemical, NADPH fluorescence, primary screen (AID 623;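 active means NADPH fluorescence slope more negative than the mean of all samples by about 3 SD, 99.7% confidence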;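 further: fluorescence intensity change per second fitted from 20 to 320 s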); conditions: Recombinant KvBeta, NADPH fluorescence decrease slope, 10 min; at 10 µM; stronger effect = lower value
[8] = biological target: Alpha-2C adrenergic receptor (Homo sapiens) (UniProt P18825); assay: compounds altering alpha2C-coupled GIRK flux – cell-based, HEK293 alpha2C/GIRK1/2, thallium flux, primary screen (AID 624;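 active means fluorescence slope after compound addition differing from the mean of all screened samples at 99.7% confidence, in either direction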;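 further: slope of fluorescence ratio to pre-addition baseline per second over 15 to 24 s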); conditions: thallium flux BTC fluorescence, at 10 µM, actives lie on both sides
[9] = inhibitors of larval lipid processing in zebrafish, primary screen, whole organism, PED6 fluorescence, gall bladder and intestine (AID 686;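 active means a full or partial loss of lipid-probe fluorescence in the fish gall bladder, intestine or both, judged by eye; inactive means no fluorescence loss, or compound toxic to the fish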;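 further: larvae 5 to 7 days old with five fish per well; signal comes from phospholipase A2 cleavage of quenched PED6 carried via bile; overnight exposure to compound and PED6 before scoring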); conditions: Zebrafish larvae PED6 lipid processing, fluorescence scoring; screened at 20 µM (by protocol)
[10] = loss of swimming-algae plug formation – whole organism, Chlamydomonas reinhardtii, WT vs cilia-less mutant, absorbance, 96-well, primary screen (AID 463189); conditions: Chlamydomonas reinhardtii gravitaxis, OD600 absorbance, 2 days; at 10 µM; stronger effect = higher value;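 further: 0% = wild type cc124 cells in DMSO and 100% = ciliumless bld1 mutant cells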
[11] = blockers of RIG-like receptor reporter activation – cell-based, Sendai virus stimulus, luciferase, 10K MLSCN set, TLR/RLR signaling modifier project, primary screen (AID 602276;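 active means inhibition at or above 50% at 10 µM; inactive means inhibition below 50%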;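 further: firefly luciferase from ISG56 promoter only with Renilla not read in this screen; 0% = Sendai virus plus DMSO and 100% = medium plus DMSO without virus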); conditions: HEK293 RL24 IRF3 luciferase reporter, at 10 µM, stronger effect = higher value
[12] = TLR3 IRF3 reporter activation blockers – cell-based, poly I:C stimulus, luciferase, 10K MLSCN set, primary screen (AID 602277;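 active means inhibition of the reporter signal at or above 50%; inactive means inhibition below 50%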); conditions: HEK293-TLR3 RL24 IRF3 luciferase reporter, at 10 µM, stronger effect = higher value
[13] = measured here: cell density z-score
[14] = measured here: nuclear c-Myc green intensity z-score
[15] = measured here: nuclear pErk red intensity z-score, stronger effect = higher value

Sequence of Dual specificity protein phosphatase 6 (Homo sapiens) (Q16828 whole entry, looked up): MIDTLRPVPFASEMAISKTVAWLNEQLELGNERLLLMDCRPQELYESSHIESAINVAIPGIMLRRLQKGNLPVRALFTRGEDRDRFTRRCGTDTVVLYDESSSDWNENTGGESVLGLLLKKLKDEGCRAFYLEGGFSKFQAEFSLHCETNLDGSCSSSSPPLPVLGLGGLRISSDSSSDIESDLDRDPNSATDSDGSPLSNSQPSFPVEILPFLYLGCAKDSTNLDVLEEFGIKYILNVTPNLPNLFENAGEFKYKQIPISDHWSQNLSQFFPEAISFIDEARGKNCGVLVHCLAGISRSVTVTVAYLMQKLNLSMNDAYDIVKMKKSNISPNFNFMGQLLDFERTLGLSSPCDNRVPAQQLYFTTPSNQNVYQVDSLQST
Sequence of Alpha-2C adrenergic receptor (Homo sapiens) (P18825 whole entry, looked up): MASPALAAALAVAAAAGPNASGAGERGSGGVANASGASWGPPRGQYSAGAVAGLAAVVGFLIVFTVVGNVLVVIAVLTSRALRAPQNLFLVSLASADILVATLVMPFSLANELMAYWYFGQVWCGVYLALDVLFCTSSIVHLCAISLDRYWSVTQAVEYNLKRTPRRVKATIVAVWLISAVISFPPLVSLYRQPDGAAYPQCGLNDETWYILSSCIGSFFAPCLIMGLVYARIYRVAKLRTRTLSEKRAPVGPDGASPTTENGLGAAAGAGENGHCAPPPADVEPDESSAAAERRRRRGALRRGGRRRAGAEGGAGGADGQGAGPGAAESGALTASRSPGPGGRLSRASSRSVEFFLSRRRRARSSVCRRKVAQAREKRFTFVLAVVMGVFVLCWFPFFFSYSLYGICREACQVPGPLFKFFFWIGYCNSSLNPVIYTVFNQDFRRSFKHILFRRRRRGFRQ
Sequence of Voltage-gated potassium channel subunit beta-2 (Rattus norvegicus) (P62483 whole entry, looked up): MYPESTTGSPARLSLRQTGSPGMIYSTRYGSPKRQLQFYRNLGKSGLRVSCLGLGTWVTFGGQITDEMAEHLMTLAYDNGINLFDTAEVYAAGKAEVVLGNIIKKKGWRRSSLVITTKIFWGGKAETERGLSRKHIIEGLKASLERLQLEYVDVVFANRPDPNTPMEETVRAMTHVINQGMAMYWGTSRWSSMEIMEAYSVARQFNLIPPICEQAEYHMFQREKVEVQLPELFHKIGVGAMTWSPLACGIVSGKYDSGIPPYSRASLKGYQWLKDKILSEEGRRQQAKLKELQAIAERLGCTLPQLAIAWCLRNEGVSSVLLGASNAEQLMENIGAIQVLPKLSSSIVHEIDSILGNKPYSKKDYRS

Compound	cell count [1]	inhibition [1]	inhibition of aggregation [2]	nuclei count [2]	inhibition [3]	nuclei count [3]	z-score [4, 13]	z-score [4, 14]	z-score [4, 15]	inhibition [5]	fluorescence slope [6]	NADPH fluorescence slope [7]	slope [8]	outcome [9]	inhibition [10]	inhibition [11]	inhibition [12]
O=C(NC1CCS(=O)(=O)C1)N1CCCCC1 (stereo not given)	486	0.6% (inactive)	-3.3% (inactive)	106%	-68.8% (inactive)	126%	-0.342	1.35	0.612	1.6e-07% (inactive)	-0.485 (inactive)	-6.6e-05 (inactive)	0.00544 (inactive)	inactive	-28.4% (inactive)	11.2% (inactive)	18.8% (inactive)
COc1ccc2c(c1OC)C(=O)OC2C1c2c(cc3c(c2OC)OCO3)CCN1C (stereo not given)	463 and 544	-10.9% (inactive) and 0.8% (inactive)	-1% (inactive) and -12.6% (inactive)	101% and 94.4%	-43.9% (inactive) and -115% (inactive)	132% and 119%	1.55	-0.813	-0.77	5.42% (inactive)	-0.541 (inactive) and -0.459 (inactive)	7.5e-05 (inactive) and -6e-05 (inactive)	0.0053 (inactive) and 0.00526 (inactive)	inactive	19.2% (inactive)	23.1% (inactive) and 13.1% (inactive)	29.1% (inactive) and 24% (inactive)
COC(=O)CN(c1nc(C)c(Cl)c(OC)n1)S(=O)(=O)c1ccc(C)cc1	706	-4.1% (inactive)	2.4% (inactive)	98.1%	-48.3% (inactive)	148%	-0.882	0.458	1.21	-11% (inactive)	-0.373 (inactive)	-4.1e-05 (inactive)	0.00465 (inactive)	inactive	5.7% (inactive)	13.8% (inactive)	18.7% (inactive)
COC(=O)CSc1nc2sc3c(c2c(=O)n1C1CCCCC1)CCN(C)C3	390	-4.4% (inactive)	-16% (inactive)	102%	-127% (inactive)	140%	-0.811	-0.963	1.03	-8.59% (inactive)	-0.289 (inactive)	2e-05 (inactive)	0.00385 (inactive)	inactive	14.6% (inactive)	15.7% (inactive)	38.9% (inactive)
OC(CCN1CCCCC1)(c1ccccc1)c1ccccc1	674	-1.6% (inactive)	-18% (inactive)	108%	-75.5% (inactive)	114%	0.144	-1.15	-0.931	-0.493% (inactive)	-0.458 (inactive)	-3.9e-05 (inactive)	0.00533 (inactive)	inactive	-6.75% (inactive)	16.1% (inactive)	48% (inactive)
CC1CCc2cc(F)cc3c(O)c(C(=O)Nc4cnccn4)c(=O)n1c23 (stereo not given)	457	-7.7% (inactive)	3.8% (inactive)	99.3%	-40.6% (inactive)	99.4%	0.762	0.74	0.103	17.5% (inactive)	-0.351 (inactive)	2e-05 (inactive)	0.0057 (inactive)	inactive	-9.12% (inactive)	13.2% (inactive)	21.7% (inactive)
NC(=O)N1c2ccccc2C=Cc2ccccc21	639	-4.6% (inactive)	-10.6% (inactive)	110%	-55.6% (inactive)	127%	-0.0512	0.625	-1.48	15.3% (inactive)	-0.492 (inactive)	-4.6e-05 (inactive)	0.00463 (inactive)	inactive	5.34% (inactive) and 20.1% (inactive)	7.49% (inactive)	22.1% (inactive)
C[C@]12CC[C@@H]3c4ccc(O)cc4CC[C@H]3[C@@H]1CCC2=O	576	-0.3% (inactive)	3.1% (inactive)	98%	-80.9% (inactive)	120%	-8.47	2.04	2.06	17.3% (inactive)	-0.463 (inactive)	-3.3e-05 (inactive)	0.00425 (inactive)	inactive	-0.014% (inactive) and 40.8% (inactive)	8.21% (inactive)	34.8% (inactive)
COc1ccccc1NC(=O)C1=C(C)NC(SCC(=O)c2ccc(C)cc2)=C(C#N)C1c1ccco1 (stereo not given)	529	-0.5% (inactive)	9.6% (inactive)	99.4%	6.5% (inactive)	114%	0.647	-0.415	1.41	-2.07% (inactive)	-0.481 (inactive)	-7.1e-05 (inactive)	0.00753 (inactive)	inactive	36.3% (inactive)	-17.3% (inactive)	-56.3% (inactive)
CCOC(=O)C1CCN(c2nc3ccccc3nc2C(C#N)C(=O)OC(C)C)CC1 (stereo not given)	520	-11.5% (inactive)	-208% (inactive)	104%	-90.1% (inactive)	128%	-0.0557	0.253	-0.0521	-4.27% (inactive)	-0.341 (inactive)	-2.3e-08 (inactive)	0.00139 (inactive)	inactive	9.67% (inactive)	-15.8% (inactive)	-37.7% (inactive)
CCOC(=O)CC(=O)CSc1[nH]c(=O)cc(C)c1C#N	653	-6% (inactive)	5.4% (inactive)	96.3%	28.4% (inactive)	132%	-1.3	0.221	-0.165	11% (inactive)	-0.403 (inactive)	-6.7e-05 (inactive)	0.0053 (inactive)	inactive	6.76% (inactive)	3.57% (inactive)	10% (inactive)
O=C(O)c1cc2cc(F)ccc2[nH]1	552	-0.9% (inactive)	-5.1% (inactive)	95.6%	-14.2% (inactive)	107%	2.14	-1.93	-0.0855	-5.24% (inactive)	-0.457 (inactive)	-3.2e-05 (inactive)	0.00488 (inactive)	inactive	-3.42% (inactive) and -23.2% (inactive)	12.4% (inactive)	46.1% (inactive)
CNC[C@H](O)c1cccc(O)c1	561	0.6% (inactive)	1.2% (inactive)	89.3%	-73.1% (inactive)	117%	0.304	0.128	-0.803	14.6% (inactive)	-0.468 (inactive)	-5e-05 (inactive)	0.00773 (inactive)	inactive	-10.5% (inactive) and 0.836% (inactive)	11.5% (inactive)	41.6% (inactive)
O=C(NCCO)c1cccc2c1C(=O)c1ccccc1-2	511	-13.6% (inactive)	9.3% (inactive)	91.4%	-95.8% (inactive)	137%	-0.677	1.11	1.88	7.73% (inactive)	-0.517 (inactive)	-5.1e-05 (inactive)	0.00471 (inactive)	inactive	31.9% (inactive)	4.9% (inactive)	-1.91% (inactive)
COC(=O)C1=C(N)Oc2cc(C)[nH]c(=O)c2C1c1ccncc1 (stereo not given)	415	-3.5% (inactive)	5.1% (inactive)	99.8%	-70.4% (inactive)	132%	1.07	-0.647	-1.1	11.4% (inactive)	-0.45 (inactive)	-0.000119 (inactive)	0.00625 (inactive)	inactive	35.9% (inactive)	22.8% (inactive)	38.8% (inactive)
CN(C=C1C(=O)CC(C)(C)CC1=O)CCN1CCNCC1	624	-4.9% (inactive)	-3.7% (inactive)	97.1%	-43.7% (inactive)	121%	-0.672	-0.802	1.89	-1.98% (inactive)	-0.519 (inactive)	-5.2e-05 (inactive)	0.00485 (inactive)	inactive	6.8% (inactive)	14.6% (inactive)	16.6% (inactive)
C[C@@H]1C[C@H]2[C@@H]3C[C@H](F)C4=CC(=O)C=C[C@]4(C)[C@@]3(F)[C@@H](O)C[C@]2(C)[C@@]1(O)C(=O)COC(=O)C(C)(C)C	563	1.4% (inactive)	-3% (inactive)	51.7%	-36.8% (inactive)	92.6%	0.404	-0.122	-1.39	5.42% (inactive)	-0.475 (inactive)	-6.6e-05 (inactive)	0.00583 (inactive)	inactive	-9.6% (inactive)	2.87% (inactive)	35.9% (inactive)
COc1cc([C@@H]2[C@H]3CN(C)CC=C3C(C#N)=C(N)C2(C#N)C#N)cc2c1OCO2	394	-2.2% (inactive)	31.8% (inactive)	111%	-39.2% (inactive)	109%	0.739	-0.834	0.31	57.9% (inactive)	-0.309 (inactive)	9.9e-07 (inactive)	0.00454 (inactive)	inactive	38% (inactive)	4.57% (inactive)	19.8% (inactive)
N#Cc1nc(-c2cccs2)oc1NCCc1ccccc1	421	-5.5% (inactive)	2.8% (inactive)	101%	-33.7% (inactive)	109%	-0.62	-0.621	-1.02	-6.48% (inactive)	-0.332 (inactive)	1.7e-05 (inactive)	0.00708 (inactive)	inactive	11.6% (inactive)	-37.1% (inactive)	-77.6% (inactive)
Cc1cc(C)nc(NC(=O)c2ccc(OC(C)C)cc2)n1	520	-2.7% (inactive)	-1.7% (inactive)	110%	-53% (inactive)	123%	0.524	1.41	-0.231	17% (inactive)	-0.449 (inactive)	-4.9e-05 (inactive)	0.00572 (inactive)	inactive	-2.45% (inactive)	-1.16% (inactive)	-12.9% (inactive)
